Assay outcomes: PubChem, National Center for Advancing Translational Sciences (NCATS)
HP1b chromo inh: HTS for Inhibitors of HP1-beta Chromodomain Interactions with Methylated Histone Tails; Chromobox protein homolog 1 (Homo sapiens), P83916; AlphaScreen HP1-beta / biotin-H3K9me3 peptide binding; Potency, µM (highest dose often 114 µM), actives largely listed as inhibitors; 0.56% of 390,000 active; AID 540317, 2011; further: nearly all actives have a fitted effect of over 70% in size
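HP1-beta protein (50 nM final) preincubated 30 min at room temperature with biotinylated H3(1-18)K9me3 peptide (50 nM) in PBS pH 7.4, 0.01% Tween-20, then compound added for 30 min. AlphaScreen streptavidin donor/nickel chelate acceptor beads (10 ug/mL final), 30 min dark, luminescence read.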
G9a inh: qHTS Assay for Inhibitors of Histone Lysine Methyltransferase G9a; G9a H3K9 monomethylation, AlphaScreen, 2 h; Histone-lysine N-methyltransferase EHMT2 (Homo sapiens), Q96KQ7; 8.8% of 350,000 active; AID 504332, 2011; Potency, µM (series often up to 102 µM), usual class: inhibitors; further: nearly all actives have a fitted effect of over 75% in size
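G9a (20 nM) was preincubated 15 min with compound, then reacted 2 h at room temperature with 500 nM biotin-H3K9 peptide and 20 µM SAM. Monomethyl-H3K9 detected by AlphaScreen using anti-H3K9me1 antibody.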
JMJD2A Tudor: qHTS Assay for Inhibitors of JMJD2A-Tudor Domain; Lysine-specific demethylase 4A (Homo sapiens), O75164; AlphaScreen JMJD2A-Tudor / H3K4me3 peptide binding; Potency, µM (top dose mostly 114 µM), most hits filed as inhibitors; 4.4% of 390,000 active; AID 504339, 2011; further: nearly all actives have a fitted effect of over 50% in size
L3MBTL1 inh: qHTS Assay for the Inhibitors of L3MBTL1 | Lethal(3)malignant brain tumor-like protein 1 (Homo sapiens), Q9Y468 | AlphaScreen L3MBTL1–H3K9me1 peptide binding | Potency, µM (series often up to 57.1 µM), actives largely listed as inhibitors | 0.66% of 230,000 active | AID 485360, 2010; further: nearly all actives have a fitted effect of over 60% in size
Target sequence (Q9Y468 whole entry, looked up): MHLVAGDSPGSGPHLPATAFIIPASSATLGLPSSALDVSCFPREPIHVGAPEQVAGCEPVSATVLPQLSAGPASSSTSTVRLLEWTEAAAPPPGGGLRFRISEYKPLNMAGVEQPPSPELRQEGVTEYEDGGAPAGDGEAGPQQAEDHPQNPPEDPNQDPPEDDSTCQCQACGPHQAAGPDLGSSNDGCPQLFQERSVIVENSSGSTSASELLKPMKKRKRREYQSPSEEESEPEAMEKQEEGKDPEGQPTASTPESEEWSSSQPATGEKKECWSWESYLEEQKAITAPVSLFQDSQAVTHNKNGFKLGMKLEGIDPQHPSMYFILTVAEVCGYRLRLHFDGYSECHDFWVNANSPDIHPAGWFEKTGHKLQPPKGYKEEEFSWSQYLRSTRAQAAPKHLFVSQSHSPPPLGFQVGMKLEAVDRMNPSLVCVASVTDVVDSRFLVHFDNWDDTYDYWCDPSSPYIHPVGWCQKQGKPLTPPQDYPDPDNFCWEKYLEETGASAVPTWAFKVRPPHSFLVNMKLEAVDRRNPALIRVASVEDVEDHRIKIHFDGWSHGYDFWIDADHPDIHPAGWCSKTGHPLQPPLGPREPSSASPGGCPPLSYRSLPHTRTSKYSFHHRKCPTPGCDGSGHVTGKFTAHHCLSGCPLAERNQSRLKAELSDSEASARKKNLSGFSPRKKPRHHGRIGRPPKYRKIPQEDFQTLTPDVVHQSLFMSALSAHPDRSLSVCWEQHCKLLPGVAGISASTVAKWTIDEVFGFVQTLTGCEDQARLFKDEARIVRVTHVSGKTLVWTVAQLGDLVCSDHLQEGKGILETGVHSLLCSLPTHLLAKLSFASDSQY
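AlphaScreen proximity signal between nickel-chelate acceptor and streptavidin donor beads (final 10 ug/mL) reports binding of 50 nM L3MBTL1 to 75 nM biotin-H3 K9me1 peptide; complex incubated with compounds 30 min at room temperature; cefsulodin titration as control.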
BAZ2B inh: qHTS Assay for Inhibitors of BAZ2B; AID 504333, 2011; 4.4% of 360,000 active; AlphaScreen BAZ2B-H3K14Ac peptide displacement; Potency, µM (doses to about 114 µM), usual class: inhibitors; Bromodomain adjacent to zinc finger domain protein 2B (Homo sapiens), Q9UIF8; further: nearly all actives have a fitted effect of over 60% in size
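Complex of BAZ2B and biotin-H3K14Ac (50 nM apiece) forms over 30 min at RT, then faces library compounds up to 110 uM for another 30 min; AlphaScreen beads added, 20 min dark incubation, luminescence read.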
A number is an active result; [ ] = dose if it differs, or a comment. Rows were chosen to be rich in hits. Some 11% of all compounds tested hit in one or more screens of this group. The call rests on the fitted dose curve; in most records, active means well fitted inhibition curve with a large enough effect; inconclusive means small, poorly fitted or top-dose-only effect; inactive means no such curve, though single readings can be large or run the other way.

Cc1c(C(=O)N(Cc2ccccc2F)C2CCS(=O)(=O)C2)oc2ccc(F)cc12 (stereo unspecified) was read as HP1b chromo inh inactive, G9a inh inactive, JMJD2A Tudor inactive and BAZ2B inh inactive.
`O=C(Nc1ccc(-c2nnn(CC(=O)N3CCN(C(=O)c4ccco4)CC3)n2)cc1)c1ccccc1F` gave G9a inh 56µM, L3MBTL1 inh inactive and BAZ2B inh inactive.
`COc1ccccc1C(=O)Nc1ccc(-c2nnn(CC(=O)N3CCN(C(=O)c4ccco4)CC3)n2)cc1` gave HP1b chromo inh inactive, G9a inh inconclusive, JMJD2A Tudor inactive, L3MBTL1 inh inactive and BAZ2B inh inactive.
`Cc1cc2c(s1)c1cnn(Cc3ccc(C(C)C)cc3)c(=O)c1n2C` gave JMJD2A Tudor inactive.
Fc1cnc(N2CCN(c3ccccc3)CC2)nc1N1CCN(c2ccccc2)CC1 was read as HP1b chromo inh inactive, G9a inh 50µM, JMJD2A Tudor inactive, L3MBTL1 inh inactive and BAZ2B inh inconclusive.
Screening O=C(N/N=C/c1coc2ccccc2c1=O)c1cc(Br)c(O)c(Br)c1 returned HP1b chromo inh inactive, G9a inh 50.1µM, JMJD2A Tudor inactive and BAZ2B inh inactive.
Screening COc1cccc(OC)c1C(=O)Nc1ccccc1NC(=O)c1c(OC)cccc1OC returned HP1b chromo inh inactive, G9a inh 79µM, JMJD2A Tudor inactive and BAZ2B inh inactive.
`COc1ccc(C(=O)N2CCN(c3nc(C4CC4)nc4sc(C)c(C)c34)CC2)cc1` gave HP1b chromo inh inactive, G9a inh 39.8µM, JMJD2A Tudor inconclusive and BAZ2B inh inconclusive.
`Cc1ccc2c(c1)NC(=O)C(CC(=O)NCCCN1CCN(C3CCCCC3)CC1)O2` (stereo unspecified) gave G9a inh inconclusive, L3MBTL1 inh inactive and BAZ2B inh inactive.
`COc1cc(/C=N/Nc2nn3cnnc3c3ccccc23)ccc1O` gave HP1b chromo inh inactive, G9a inh 79.4µM, JMJD2A Tudor inactive, L3MBTL1 inh inactive and BAZ2B inh inconclusive.
CCCCCCSC1=C(C#N)C(c2ccccc2)CC(=O)N1 (stereo unspecified) was read as HP1b chromo inh inactive, G9a inh inactive[12.7 µM], JMJD2A Tudor inactive and BAZ2B inh inactive.
Cc1cccnc1N(C(=O)Nc1ccccc1)C1=NCC(C)(C)S1 was read as HP1b chromo inh inactive, G9a inh 56.2µM, JMJD2A Tudor inactive, L3MBTL1 inh inactive and BAZ2B inh inactive.
CN(CCCN(Cc1ccc(Cl)cc1)c1ccc(Br)cn1)C(=S)NCCCc1cnc[nH]1 was read as HP1b chromo inh inconclusive and JMJD2A Tudor 56.2µM.
For COCCCNCC(O)COc1cccc2[nH]c(C)cc12 (stereo unspecified) the results were HP1b chromo inh inactive, G9a inh inactive, JMJD2A Tudor inactive, L3MBTL1 inh inactive and BAZ2B inh inactive.
For Cc1ccc(S(=O)(=O)N2CCC(C(=O)OCC(=O)N(CCC#N)c3ccc(F)cc3)CC2)cc1C the results were HP1b chromo inh inactive, G9a inh inactive, JMJD2A Tudor inactive, L3MBTL1 inh inactive and BAZ2B inh inactive.
COc1ccc(N2C(=O)CSC23C(=O)N(CC(=O)NC2CCCCC2)c2ccccc23)cc1 (stereo unspecified) was read as HP1b chromo inh inactive, G9a inh inactive, JMJD2A Tudor inactive and BAZ2B inh inactive.
Screening N#C/C(=N\Nc1ccc(Cl)cc1)C(N)=S returned HP1b chromo inh inactive, JMJD2A Tudor inconclusive and BAZ2B inh inconclusive.
Screening Cc1ccc(N=Cc2ccc[nH]2)c(O)c1 returned HP1b chromo inh inactive, G9a inh inconclusive, JMJD2A Tudor inactive, L3MBTL1 inh inactive and BAZ2B inh inconclusive.
Screening CC(=O)O[C@H]1C[C@@H]2CCC3C(CC[C@@]4(C)[C@H]3C[C@H]([N+]3(C)CCCCC3)[C@@H]4OC(C)=O)[C@@]2(C)C[C@@H]1[N+]1(C)CCCCC1 (stereo partly specified) returned G9a inh inactive[12.7 µM].
Cc1ccc(-n2c(CCc3nc4ccccc4[nH]3)n[nH]c2=S)cc1 was read as HP1b chromo inh inactive, G9a inh inconclusive, JMJD2A Tudor 7.9µM, L3MBTL1 inh inactive and BAZ2B inh inactive.
c1ccc(-c2cn(-c3ccccc3)c3ncnc(NCCCN4CCOCC4)c23)cc1 was read as HP1b chromo inh inactive, G9a inh inconclusive, JMJD2A Tudor inconclusive and BAZ2B inh inconclusive.
CC(=O)c1cccc(NC(=S)NNC(=O)c2ccco2)c1 was read as HP1b chromo inh inactive, G9a inh 35µM, JMJD2A Tudor inactive, L3MBTL1 inh inactive and BAZ2B inh inactive.
Cc1ccc(N2CCN(C(=O)c3c(C)oc4nc(C)nc(N5CCCC5)c34)CC2)c(C)c1 was read as HP1b chromo inh inactive, G9a inh inactive, JMJD2A Tudor inactive and BAZ2B inh inactive.
Screening CN(C)CCCn1c2c(c(SCC(=O)Nc3cccc4ccccc34)nc1=O)CCC2 returned HP1b chromo inh inactive, G9a inh 50µM, JMJD2A Tudor inactive, L3MBTL1 inh inactive and BAZ2B inh inactive.
`CC1CCCC(C)N1CCCNC(=O)c1csc2c1CCCCC2` (stereo unspecified) gave HP1b chromo inh inactive, JMJD2A Tudor inactive and BAZ2B inh inactive.
c1ccc(Cc2nnc3sc(-c4ccccn4)nn23)cc1 was read as HP1b chromo inh inactive, G9a inh inconclusive, JMJD2A Tudor inactive, L3MBTL1 inh inactive and BAZ2B inh inactive.
Screening Cc1ccc(-n2nc3c(N4CCC(C(=O)NCc5ccc(C)o5)CC4)nnc(C)c3c2C)cc1 returned HP1b chromo inh inactive, G9a inh inconclusive, JMJD2A Tudor 44.7µM and BAZ2B inh 50.1µM.
`CC(=NNC(=O)c1cccc(S(=O)(=O)N2CCOCC2)c1)c1ccccc1` gave HP1b chromo inh inactive, JMJD2A Tudor inactive and L3MBTL1 inh inactive.
Cc1ccc2c(c1)c1c(c(=O)n(-c3cccc(Cl)c3)c(=O)n1CC(=O)N1CCCC1)n2C was read as HP1b chromo inh inactive, G9a inh inactive, JMJD2A Tudor inactive and BAZ2B inh inactive.
For O=C(O)c1c2c(nc3ccc(S(=O)(=O)N4CCC(C(=O)NC5CCCC5)CC4)cc13)CCCCC2 the results were HP1b chromo inh inactive, G9a inh inconclusive, JMJD2A Tudor inactive, L3MBTL1 inh inactive and BAZ2B inh inactive.
Screening Cc1ccc(NC(=S)NC(NC(=O)c2ccco2)C(Cl)(Cl)Cl)cc1 (stereo unspecified) returned HP1b chromo inh inactive, G9a inh inactive[12.7 µM], JMJD2A Tudor inactive and BAZ2B inh inactive.
